# Test results as given in PubChem BioAssay AID1159506 (National Center for Advancing Translational Sciences (NCATS), 2015).
# In all, about 59,000 sequences were measured (the read-out: median about -0.00055, lowest 2% from about -2 on). Shown is part of a subset that was picked to be rich in the lowest values.
# Experiment: Identification of proteins required for the processing of the EWS-FLI1 nascent transcript;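 also: robust z of luciferase light less the median z of siRNAs with the same seed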
# Conditions: TC32 Ewing sarcoma NR0B1-luc vs CMV-luc (EWS-FLI1 target promoter against control promoter), 48 h; screened at 20 nM (by protocol)
# Procedure, shortened: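 Parallel TC32-NR0B1-luc and TC32-CMV-luc reverse transfections with 20 nM siRNA in RPMI-1640/10% FBS, luciferase measured 48 h later. Seed-adjusted z-scores from normalized, z-score-MAD transformed data; AllStars negative and siGL4 controls on each plate.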
row,Sequence,seed-corrected z-score
1,UUCCGUAAUGUUGCGCAUG against CORO6,0.106
2,UUCCUGCUGCGUACACUUC against KCNAB3,-0.0212
3,UGAGGUUAAAGAAGGUGAC against HRH3,-0.214
4,UUUUGAUGCUGUCUACAGG against METTL2B,-1.55
5,UUCUUAACAUAGGGCAUGG against RRM2B,-0.284
6,UGCUAUAGCACCAACAGCC against CLCN5,-2.8
7,UUGCUGAACAGAUCAGUCC against ELF5,-0.256
8,UCUAUGGGCAGUGGCAUCU against GOLGA2P10,-1.07
9,UGAGCGAUUGUUAAAUGCC against ZNF781,-0.576
10,UCUAGUAACUCCAUAAGUU against NAA20,0.8
11,UUCACCAUAAACACGAUCC against DPM1,0.428
12,AAGUGGUCAAAAUCCGCUC against LOC728613,-1.66
13,UGAUCUGCUAGGCAAGAGG against FASTKD1,-0.665
14,UCUUGAACCGGAUCGAUGC against TTLL9,-0.369
15,UCUUUGCAAAGGGUAUGCC against IL17RE,-2.02
16,UAGACUAACAUUGACUUAG against LOC150519,0.00864
17,UGAAGUACACCUUAAAGCC against SCN4A,0.557
18,UACGUUAGGACGGCUCAGG against RLTPR,-1.06
19,UUUUCAUCUGGUAAAAGGG against FAM13C,-1.06
20,UUCGAUAUUAGGGUAGCGG against SNRNP200,-1.21
21,UCCAGUAACAAUUAAUGCC against LRRC37A,0.451
22,UACAGCUCCGAAAAACUCC against SIPA1,-1.18

row,Sequence,seed-corrected z-score
1,UUCAAUCAGAUCGAAGAGC against CLK2,0.0394
2,AGUGGGAUAAGGGCUCUGA against TMEM132A,-5.72
3,UUCUUAGCCGCGAUGGUCU against DES,0.351
4,UUUUCAUAGAGGAUGAUCU against CRYBB2,1.03
5,AAACUGACCAUUCACUACC against DCAF12,-10.7
6,UUUCUUAGAAAUGAGGUGA against OVOL1,-0.287
7,UUCUUAUAACCAUUGACUG against SLCO1B3,0.328
8,UAUGCUGUCGGAUGAGUCC against ATF1,0.345
9,AAAUUUACCUAUGUUCUUC against PBX1,2.08
10,UCGGCAAUAAUCUCGGCCU against HNRNPA0,0.556
11,AUGCUAGUCAAAAGAAUCG against FBXO40,0.266
12,UUUGGGCAGAUAGAAGGAG against ADAMTS15,0.203
13,UCAUGUAUAAACAGUCGCC against ALDH7A1,0.368
14,UGUGAUGUUAGCAAUCUUC against TAS2R41,-0.517
15,UGACCGAUGACAGGUAUCU against MRGPRX3,-0.02
16,UCAUUUAGCUUUACCACCC against AHCYL1,0.0585
17,UCCCUGAAUAGUGUGACAG against CCDC103,0.246
18,AAUCUUAAAUUUUCCGAGC against RGS7,-0.282
19,UUCUCGAUGCGGUCCAUCC against RILPL1,1.36
20,ACACGGGCAAUGGAUUUCC against RPL35,-0.426
21,UGAUGUCUACAAUAUCACC against RPL21,-2.69
22,UCUCUGAAGAGUACAGGAG against PTOV1,0.398

row,Sequence,seed-corrected z-score
1,UAUUCUACCUCGUACCUCC against TBC1D22B,-0.239
2,UUAUGUAUCAUUGGAACCA against LOC388780,0.0558
3,UAGUUGGUGAGGAUCACGG against REN,-0.578
4,UAUCCCAAUACAAAGUACU against RCE1,-1.06
5,AGUUUCUCAAUGUCUGGGC against PAGR1,-3.83
6,AUAGAUCUUUAUAUAAGCC against ATL1,-0.744
7,UCAUGAAUUGUGGCAGGCA against LINC00598,0.856
8,UUCUGCAUAAGUAGUUUUC against INIP,-2.13
9,UCUGGAAUUUGACUGCUCG against RPL24,-0.838
10,AUAUUGUUUAGCUCCACGG against MASP1,0.285
11,ACUGUAUAGAUUGUGAACC against KDM3B,1.03
12,UCAGAGAUCAAAGAGAAGU against TUBB4A,0.356
13,UUCGGAUAUAGAGGUAGGC against SNRNP200,-2.46
14,UUAGCUGCAUCCUUGCUGG against CELSR3,-2.13
15,AAAGCGAGCACUGCGGAUC against CCDC102A,-0.304
16,UCCGAUGACACCAAGAGCG against REEP5,0.932
17,UCUGUGAGGAAUGCUGUCC against RFT1,-2.48
18,UUCACCAUGACAGCCGAAG against RPL37AP8,-0.494
19,AACAUCUCCAAUGAUAGGG against NR0B2,-2.16
20,AAAAGGACUAUGUACAGCC against SNRPB,-3.37
21,UGAUGGUCACAAUCCUCUC against PCBP3,-2.79
22,UACAUAGCUGCAUAGACAC against PLPPR5,-2.18

row,Sequence,seed-corrected z-score
1,AGGGUAUUUACCUUCUUGC against LOC729696,-2.56
2,UCGUUUCAAAGGGCUGUGG against SAMD4A,-2.94
3,UAGAGGCACCGAGUCAACG against DBF4B,0.153
4,ACUGCUUACACUCACAUGG against ZNF490,-4.22
5,UUAGUUGCACCCAAAUCCA against CCDC17,-2.22
6,AGACCAUCCCACGAAAUGC against PEBP1,-1.22
7,UAGUCGUUCUUCUACAGCC against MBIP,0.411
8,UUAAUGUAUGGGUUGACUC against PLS1,-0.413
9,UGGAGGUUAUGAUCAUUCC against OR51B6,-2.91
10,UCCUGCUUCCGGAAUAUCU against PNMA2,-2.12
11,UAUGCUCUCUGAUCGAAUG against ATG16L1,0.136
12,UUUACAGCUGAUGAUAUGG against RWDD4,-0.249
13,UUCGUUCACGGCUAUGACC against CHL1,0.202
14,UGACAUACCAGAGGAAGUG against PLEKHH1,-0.0437
15,AAAAGGAUUGCUGAAAUGG against LOC650293,0.542
16,UUCCCGUUCAUUUUGCAAC against ASZ1,-0.283
17,UUCCGUGUGAAACAGAUGG against ARMC4,0.434
18,UAUUUCCAUCGGAUGAUGC against GJD3,-0.0376
19,UGCUUUUAGAAAGUCCAUG against HAUS1,-0.637
20,UGUUGAGUAGGUCCGUUCC against EPHA7,0.58
21,UAGUGUAAACAAGAAGUUG against ABHD10,0.996
22,AAAACUUGCACCUUCGUGU against ARMC10,-0.114

row,Sequence,seed-corrected z-score
1,AGUUGUCCAAUGCAGAUGU against ZDHHC24,-0.264
2,UACGAUCAAAGGUUGAUUC against ATF7IP,-4.54
3,AUACAUGCAGCUGUGGUUG against GABRB1,-1.3
4,UAUAGAGGAAAGCUAUGCC against ERCC6L,0.528
5,UAAUGUCCAAGAUGGUCAC against CELSR1,0.481
6,UAAAGAUCAAUUCGCUUUG against GLRB,-0.775
7,UUGCUUUCGAGACCAGCUC against C11orf16,-2.33
8,UCCAAAUUUGAGUACAUCC against SNIP1,0.505
9,UGUAUUUCCACGCGUGAGG against ZDHHC11,-0.523
10,AAACCUAUUAGUGAGAACA against TRIML1,-0.116
11,UAUGCUUUCUUGACAGCCC against KCNAB1,-4.96
12,UUCUUCAACCUUGAGGCGG against SNAPC5,0.755
13,UCCUUGUACACGGCCAGCU against PCED1CP,0.3
14,UAUGGGUCUACCGUCACAC against MIOS,-1.14
15,UAGUGCUUAUCCUAGAAUC against KLK8,0.915
16,UAACCGACUGGGUAGAGCG against EMC4,0.348
17,UCCUUGACCAGAAAUCUCA against TRIM31,-0.472
18,UUUCAUCUCCAUCCGGUAG against JPH3,-0.755
19,AUUGUGACUAUUAUGAGUC against MTND5P10,-0.792
20,UAUCAGACAAUUCAUCCGG against LONRF2,-0.662
21,UGACGAAUCCCUGCUAUAG against TDRD5,-0.0697
22,UUUGCUCUCAUUCUCCGCA against SF3B5,-3.03

row,Sequence,seed-corrected z-score
1,UUCAGAGUAAUGUCGACAU against RPL9,-0.525
2,AAUCCUCUUAUGAAUAACG against ZNF331,-0.158
3,UGAAAAUCACGAGAUUUCC against TEAD1,0.305
4,UAAUCCUGACUUUCAAUUG against PAGE3,-0.446
5,UUAGGUUCAACAUCCACAA against SNRPD1,-2.57
6,AUUUGGGACACUCAAAGGG against ZBTB48,-0.672
7,UCUCUGUACCCAACUCCGC against ZNF212,-0.31
8,UCAUCAUCUUCUUCGAGGC against DCLRE1A,-2.16
9,UUGAGAGUAGAGACUGAGC against MKL2,-0.474
10,UCAGAGUUGGUGACUAUGC against MUC21,0.222
11,UACAGUGACGAGAAGUUCU against RALGDS,0.583
12,UUGGUUGCAUCCCUGUCCG against PPP1R27,-3.59
13,UGCAGUACUGAAGAUAACG against EOGT,-1.09
14,UUGAACUCAGCGAUCAUCU against TNNC2,-0.279
15,AAUGUUAACGAUGAAGAAG against ADRB2,0.292
16,ACAGCUAUAAAGGUGAUCC against MTMR1,-2.56
17,UUUCCUUUGGUUGUUAAUG against FDX1,-0.575
18,AGUUGAAUAAGAAAGUACC against MTM1,1.55
19,UAAGCAUAUAUUCCCGUAC against CDC7,0.52
20,AUAUUAAGCAGACAACUCC against DIRC2,0.227
21,UUGGGAUUAACACUUGUGA against LINC00851,-2.42
22,UUGGUGCACAGCCUGGUAC against TSPAN32,-0.435
